Assay results: the supplement of paper PMC6089552
Screen size: about 3,200 compounds; about 300 (9.4%) showed activity. Shown is part of a subset that was picked to be rich in actives.

Test system: A673/TR/shEF
Experiment: cell viability (LOESS-normalised, relative to median of negative controls) (log2 ratio); higher = more viable cells (less compound effect), active = hit call of the paper (over 3 MAD below the median)
Conditions: treatment time: 72 h
In short: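 For three days, A673/TR/shEF Ewing sarcoma cells in 384-well plates (1,500 per well) were treated with library compounds at two or more concentrations or with DMSO controls, after doxycycline had been added or withheld 24 h beforehand to induce EWS-FLI1 shRNA knockdown. Viability was read by CellTiter-Glo luminescence on an Envision reader. The data were LOESS-corrected per plate, divided by the median of negative controls and log2-transformed.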

[1] = 0.25 µM, library screen: screen1, EWS-FLI1 expression: high (no doxycycline)
[2] = 0.25 µM, library screen: screen1, EWS-FLI1 expression: low (doxycycline-induced shRNA knockdown)
[3] = 2.5 µM, library screen: screen1, EWS-FLI1 expression: high (no doxycycline)
[4] = 2.5 µM, library screen: screen1, EWS-FLI1 expression: low (doxycycline-induced shRNA knockdown)
[5] = 0.025 µM, library screen: screen1, EWS-FLI1 expression: high (no doxycycline)
[6] = 0.025 µM, library screen: screen1, EWS-FLI1 expression: low (doxycycline-induced shRNA knockdown)
[7] = 0.25 µM, library screen: screen2, EWS-FLI1 expression: high (no doxycycline)
[8] = 0.25 µM, library screen: screen2, EWS-FLI1 expression: low (doxycycline-induced shRNA knockdown)
[9] = 2.5 µM, library screen: screen2, EWS-FLI1 expression: high (no doxycycline)
[10] = 2.5 µM, library screen: screen2, EWS-FLI1 expression: low (doxycycline-induced shRNA knockdown)
[11] = 25 µM, library screen: screen1, EWS-FLI1 expression: high (no doxycycline)
[12] = 25 µM, library screen: screen1, EWS-FLI1 expression: low (doxycycline-induced shRNA knockdown)
[13] = 0.103 µM, library screen: screen3, EWS-FLI1 expression: high (no doxycycline)
[14] = 0.103 µM, library screen: screen3, EWS-FLI1 expression: low (doxycycline-induced shRNA knockdown)
[15] = 0.308 µM, library screen: screen3, EWS-FLI1 expression: high (no doxycycline)
[16] = 0.308 µM, library screen: screen3, EWS-FLI1 expression: low (doxycycline-induced shRNA knockdown)
[17] = 0.926 µM, library screen: screen3, EWS-FLI1 expression: high (no doxycycline)
[18] = 0.926 µM, library screen: screen3, EWS-FLI1 expression: low (doxycycline-induced shRNA knockdown)
[19] = 2.8 µM, library screen: screen3, EWS-FLI1 expression: high (no doxycycline)
[20] = 2.8 µM, library screen: screen3, EWS-FLI1 expression: low (doxycycline-induced shRNA knockdown)
[21] = 8.3 µM, library screen: screen3, EWS-FLI1 expression: high (no doxycycline)
[22] = 8.3 µM, library screen: screen3, EWS-FLI1 expression: low (doxycycline-induced shRNA knockdown)
[23] = 25 µM, library screen: screen3, EWS-FLI1 expression: high (no doxycycline)
[24] = 25 µM, library screen: screen3, EWS-FLI1 expression: low (doxycycline-induced shRNA knockdown)

Measured: cell viability (log2)

COc1cc(/C=C2\SC(NC(C)=O)=NC2=O)cc(Br)c1OC
inactive: [1] 0.0313 | [2] 0.0267 | [3] 0.0885 | [4] 0.0962

O=C(O)Cc1cc(I)c(Oc2cc(I)c(O)c(I)c2)c(I)c1
inactive: [1] 0.0518 | [2] 0.0863 | [3] 0.0776 | [4] -0.0191

COC(=O)[C@H](O)[C@H]1C(C)(C)[C@H](O)[C@@H]2CC3=C4CC(=O)O[C@@H](c5ccco5)[C@]4(C)CC[C@@H]3[C@@]1(C)C2=O
inactive: [1] 0.0837 | [2] 0.0423 | [3] 0.0416 | [4] -0.137

COc1ccc(C2NC(=O)NC(C)=C2C(=O)Nc2ccccc2Cl)cc1OC (stereo unspecified)
inactive: [1] 0.0783 | [2] 0.013 | [3] 0.0736 | [4] -0.0647

CCCCCCCCCCCCC/C=C/[C@@H](O)[C@@H](N)CO
inactive: [5] 0.0541 | [6] 0.028 | [1] 0.0998 | [2] 0.0415 | [7] 0.0615 | [8] 0.0389 | [3] 0.0515 | [4] 0.0695 | [9] 0.162 | [10] 0.0866
active: [11] -4.25 | [12] -4.31

CCCCCCCC/C=C/CCCCCCCC(=O)OC(CO)COC(=O)CCCCCCCCCCCCCCC (stereo unspecified)
inactive: [7] 0.242 | [8] 0.101 | [9] 0.231 | [10] 0.152

CCCCCCCCCCCCCCC[C@H](O)[C@H](N)CO
inactive: [7] 0.153 | [8] 0.105 | [9] 0.146 | [10] 0.102

CCC(C)n1ncn(-c2ccc(N3CCN(c4ccc(OC[C@H]5CO[C@](Cn6cncn6)(c6ccc(Cl)cc6Cl)O5)cc4)CC3)cc2)c1=O (stereo partly specified)
inactive: [13] -0.00587 | [14] -0.0322 | [15] 0.0158 | [16] 0.0366 | [17] 0.0942 | [18] 0.0808 | [19] 0.0248 | [20] 0.0437 | [21] -0.13 | [22] 0.0912 | [23] 0.0658 | [24] 0.11

COC(=O)C(O)c1ccccc1 (stereo unspecified)
inactive: [1] 0.0881 | [2] 0.0567 | [3] 0.0992 | [4] 0.015

Nc1ccc2c3c(cccc13)C(=O)NC2=O
inactive: [8] 0.0582 | [9] 0.0677 | [10] 0.123
active: [7] -0.219

COc1cc(/C=C/C=O)cc(OC)c1OC
inactive: [1] 0.0589 | [2] 0.0132 | [3] 0.0586 | [4] 0.0289

OC1C=CC(Br)C(O)C1O (stereo unspecified)
inactive: [7] 0.12 | [8] 0.141 | [9] 0.0654 | [10] 0.0803

FC(F)(F)c1ccc(/C=C/c2nc(COc3ccc(CCCCn4ccnn4)cc3)co2)cc1
active: [13] -0.325 | [15] -0.568 | [16] -0.12 | [17] -0.774 | [18] -0.153 | [19] -1.45 | [20] -0.118 | [21] -1.63 | [22] -0.193 | [23] -1.47 | [24] -0.184
inactive: [14] -0.0943

CC(=O)OC1CC[C@@]2(C)C(CC[C@H]3[C@@H]4CC=C(C(C)=O)[C@@]4(C)C(=O)C[C@@H]32)C1 (stereo partly specified)
inactive: [1] 0.0289 | [2] 0.0314 | [3] 0.141 | [4] 0.0915

COC(=O)C[C@H]1C(C)(C)[C@H](O)[C@@H]2CC3=C4CC(O)O[C@@H](c5ccoc5)[C@]4(C)CCC3[C@@]1(C)C2=O (stereo partly specified)
inactive: [1] 0.0798 | [2] 0.183 | [3] 0.141 | [4] 0.127

COc1ccc(CCN(C)CCc2ccc(OC)c(OC)c2)cc1OC
inactive: [7] 0.187 | [8] 0.0366 | [9] 0.198 | [10] 0.0294

COc1ccc(CCNCC(O)c2ccc(O)cc2)cc1OC (stereo unspecified)
inactive: [7] 0.167 | [8] -0.0395
active: [9] -0.721 | [10] -0.108

C[C@H](NCCc1ccc(O)cc1)[C@H](O)c1ccc(O)cc1
inactive: [13] -0.0282 | [14] 0.0403 | [1] 0.119 | [2] 0.0926 | [7] 0.11 | [8] 0.0788 | [15] 0.0762 | [16] 0.0395 | [17] 0.0419 | [18] 0.0833 | [3] 0.157 | [4] 0.125 | [9] 0.0729 | [10] -0.0642 | [19] 0.0463 | [20] 0.0441 | [21] 0.098 | [22] 0.0382 | [23] 0.0513 | [24] 0.0444

CC1(C)C(=O)C=C[C@]2(C)[C@H]3CC[C@@]4(C)[C@H](c5ccoc5)OC(=O)[C@H]5O[C@]54[C@]3(C)C=C[C@@H]12
inactive: [1] 0.0993 | [2] 0.0207 | [3] 0.1 | [4] 0.161

CC(=O)O[C@H]1C[C@@H](OC(C)=O)C(C)(C)C2C[C@@H](OC(C)=O)[C@@]3(C)C4=CC(=O)OC(=O)[C@]4(C)CCC3[C@]21C (stereo partly specified)
inactive: [1] 0.0349 | [2] 0.118 | [3] 0.174 | [4] 0.189

CC1(C)C(=O)[C@@H]2C[C@@]3(O)C4=CC(=O)O[C@@H](c5ccoc5)[C@]4(C)CCC3C(C)(C2=O)[C@H]1CC(=O)O (stereo partly specified)
inactive: [1] 0.0688 | [2] 0.13 | [3] 0.086 | [4] 0.0264

O=C(O)c1ccc(OC2CSC2)cc1
inactive: [1] -0.0489 | [2] 0.0317 | [3] 0.0805 | [4] 0.0727

CC(C)N1C(=O)/C(=C/c2ccc(N(C)C)cc2)SC1=S
inactive: [1] 0.23 | [2] 0.276 | [3] 0.232 | [4] 0.349

CN(C)c1ccc(/C=C2\C(=O)Nc3ccccc32)cc1
inactive: [5] 0.182 | [6] 0.00152 | [1] 0.171 | [2] 0.0583 | [4] 0.0499 | [12] 0.195
active: [7] -1.84 | [8] -0.565 | [3] -0.163 | [9] -2.61 | [10] -0.918 | [11] -0.158

O=C1Nc2ccc(I)cc2/C1=C/c1cc(Br)c(O)c(Br)c1
inactive: [5] 0.115 | [6] -0.011 | [1] 0.134 | [2] -0.0458 | [7] 0.275 | [8] 0.0983 | [3] 0.0489 | [4] 0.0445 | [9] 0.0633 | [10] 0.123 | [11] -0.0847 | [12] 0.107
